# Results as given in the supplement of paper PMC10941209.
# Test system: HFF
# Assay: cell viability relative to DMSO control; higher = less cytotoxic
# Settings: 1 µM; 72 h
# Protocol: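 Single-dose cytotoxicity screen of the MMV Pandemic Response Box at 1 uM on human foreskin fibroblasts (HFF), 72 h at 37 C. Viability measured by MTT (OD 550 nm) and normalised to the DMSO control (% survival).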
row,Structure (SMILES),cell viability [%]
1,C[N+]1(C)CCCC(OC(=O)C(O)(c2ccccc2)c2ccccc2)C1 (stereo not drawn),69.6
2,O=C(NC12CC3CC(CC(C3)C1)C2)c1cc2ccccc2[nH]1,83.6
3,COc1cc(C(C)(C)CCCC(C)C)cc(OC)c1OC,61
4,NC1(C(=O)O)CCP(=O)(O)CC1 (stereo not drawn),63.1
5,C[C@@]1(O)[C@H](O)[C@@H](CO)O[C@H]1n1ccc2c(N)ncnc21,68.5
6,COC(=O)Nc1nc2ccccc2[nH]1,66.4
7,CCCCc1ccc(C(=O)O)nc1,56.4
8,CN1C(=O)C(c2ccccc2)C(=O)N(c2ccccc2)c2cc(C(F)(F)F)ccc21 (stereo not drawn),66.3
9,C[C@H]1CC[C@]2(NC1)O[C@H]1C[C@H]3[C@@H]4CC[C@H]5C[C@@H](O)CC[C@]5(C)[C@H]4CC[C@]3(C)[C@H]1[C@@H]2C,73.1
10,COc1ccccc1CN[C@H]1C2CCN(CC2)[C@H]1C(c1ccccc1)c1ccccc1,58.7
11,CC(C)Oc1cccc(NC(=O)c2ccccc2C(F)(F)F)c1,70.5
12,CCN1CCN(Cc2nc3ccc([N+](=O)[O-])cc3c(=O)n2-c2ccccc2F)CC1,62.2
13,Nc1c(C(=O)NCc2ccco2)c2nc3ccccc3nc2n1CCN1CCCCC1,64.1
